This passage reports Inhibition results from ChEMBL document CHEMBL4513146, “CO-ADD screening of Karazin Kharkiv National University (Ukraine) compounds”.

In general, Inhibition refers to how much of the control response was suppressed. Low values mean a response near the control, high ones a response far below the control.

Results with a measured potency or affinity are listed apart.

The test concerns Klebsiella pneumoniae. As to conditions: Concentration 32 ug.mL-1;; ASSAY_TEST Inhibition of Bacterial Growth; detection method Absorption (OD600); MEDIA CAMHB; plate type 384well; NBS; CORNING #3640; time 18 hr.
The molecule `O=S(=O)(c1ccc2nncn2c1)N(Cc1cc(F)cc(F)c1)c1cccc(F)c1` displayed an Inhibition of 11.98%.
The value for `COc1cccc(Oc2nccn3c(=O)n(CC(=O)Nc4ccccc4C(F)(F)F)nc23)c1` was 12.08%; that for `CCCc1nnc2c(=O)n(CC(=O)Nc3ccc(C#N)cc3)c3ccccc3n12` was 0.24%.
Regarding `CC(C)c1nnc2c(=O)n(CC(=O)Nc3cccc(Cl)c3)c3ccccc3n12`, the Inhibition was 4.29%.
`CC(C)CCn1c(=O)c2sccc2n2c(=O)n(Cc3ccccc3Cl)nc12` showed an Inhibition of 16.14%.
As for `O=C(CSc1nnc2c(=O)n(-c3ccccc3)ccn12)Nc1ccccc1F`, the Inhibition is 7.24%.
In turn, `Cc1ccc(CN(c2ccc(C(C)C)cc2)S(=O)(=O)c2cccn3cnnc23)cc1` registered an Inhibition of 23.96%.
As for `CCCCc1ccc(NC(=O)CSc2nc3ccccc3n3c(C(C)C)nnc23)cc1`, the Inhibition was 2.68%.
With `COC(=O)c1cccc(NC(=O)Cn2nc3c(Oc4ccccc4)nccn3c2=O)c1` the figure was 3.42%; with `N#Cc1cccc(NC(=O)CSc2nnc3c4cc(-c5ccccc5)nn4ccn23)c1`, 9.61%; with `COc1ccc(OC)c(NC(=O)Cn2nc3c(Sc4ccccc4)nc4ccccc4n3c2=O)c1`, 8.31%.
With `COc1cccc(NC(=O)Cn2nc3c4c5c(sc4ncn3c2=O)CCCC5)c1` the figure was 10.28%.
The value for `Cc1cc2nn(CC(=O)Nc3ccc(F)cc3)c(=O)n2c(Nc2ccccc2C)n1` was 4.2%; that for `CCCCOc1ccc(-c2cc3c4nnc(SCC(=O)Nc5ccc(C)c(C)c5)n4ccn3n2)cc1` was 4.46%.
In turn, `Cc1ccccc1Oc1nc2ccccc2n2c(=O)n(CC(=O)Nc3cccc(C(F)(F)F)c3)nc12` yielded an Inhibition of 12.65%.
